# Source: PubChem BioAssay (National Center for Advancing Translational Sciences (NCATS))
# An excerpt weighted towards active compounds, which were near 7.4% of everything screened.
# ELG1 genotox – qHTS screen for small molecules that induce genotoxicity in human embryonic kidney (HEK293T) cells expressing luciferase-tagged ELG1; HEK293T ELG1-luciferase reporter, luminescence, 16 h; Potency, µM (doses to about 46 µM), most hits filed as activators; 1.3% of 330,000 active; AID 504466, 2011; also: nearly all actives have a fitted effect of over 60% in size
#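 ELG1-luciferase HEK293T cells, 2,000/well; compound pinned in; 16 hr, 37 °C, 5% CO2; ONE-Glo, 30 min RT; luminescence on CCD imager.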
# NPC1 prom act – qHTS Assay for NPC1 Promoter Activators; Huh7 NPC1 promoter luciferase reporter, 24 h; Potency, µM (doses to about 9.22 µM), actives largely listed as activators; 2.4% of 320,000 active; AID 485313, 2010; also: nearly all actives have a fitted effect of over 60% in size
#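 Huh7 cells stably carrying NPC1 promoter–luciferase, plated in Opti-MEM with 10% FBS for 2 h, were exposed to compound in DMSO for 24 h at 37 °C; luciferase reagent was added for 10 min and luminescence read.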
# FLuc counter – qHTS profiling assay for firefly luciferase inhibitor/activator using purifed enzyme and Km concentrations of substrates (counterscreen for miR-21 project); Luciferin 4-monooxygenase (Photinus pyralis), P08659; purified FLuc, Km substrates, luminescence inhibition; AID 588342, 2011; Potency, µM (series often up to 57.5 µM), most hits filed as inhibitors; 6.9% of 360,000 active; also: nearly all actives have a fitted effect of over 55% in size
# Target sequence (P08659 whole entry, looked up): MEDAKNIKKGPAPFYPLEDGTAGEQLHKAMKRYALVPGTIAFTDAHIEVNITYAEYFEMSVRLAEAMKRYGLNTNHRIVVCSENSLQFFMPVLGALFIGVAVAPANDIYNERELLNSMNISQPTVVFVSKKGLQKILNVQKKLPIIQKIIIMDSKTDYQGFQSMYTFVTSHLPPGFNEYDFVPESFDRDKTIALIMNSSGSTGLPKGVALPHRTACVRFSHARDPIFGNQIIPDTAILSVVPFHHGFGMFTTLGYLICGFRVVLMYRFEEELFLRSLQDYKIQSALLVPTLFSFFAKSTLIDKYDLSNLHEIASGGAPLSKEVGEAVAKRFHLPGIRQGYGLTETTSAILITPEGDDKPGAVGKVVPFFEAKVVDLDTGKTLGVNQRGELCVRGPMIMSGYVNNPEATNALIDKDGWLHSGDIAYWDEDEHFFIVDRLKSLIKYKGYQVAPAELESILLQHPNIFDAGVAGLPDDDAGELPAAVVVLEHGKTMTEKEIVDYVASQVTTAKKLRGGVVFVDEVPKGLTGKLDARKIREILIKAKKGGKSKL
#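 Purified P. pyralis luciferase, 10 nM final, with Km-level 10 uM D-luciferin and 10 uM ATP in 50 mM Tris acetate pH 7.5, 10 mM Mg acetate, 0.01% Tween-20, 0.05% BSA; 6-point qHTS titration about 60 µM downward; luminescence read.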
# SMN2 splice up – qHTS Assay for Enhancers of SMN2 Splice Variant Expression | HEK293 SMN2-luciferase splicing reporter, luminescence, 30-36 h | 2.8% of 210,000 active | Potency, µM (series often up to 46.1 µM), most hits filed as activators; also: nearly all actives have a fitted effect of over 55% in size
#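 qHTS luciferase splicing reporter: luminescence rises when SMN2 exon 7 is included in transfected HEK293 cells. Compound exposure lasted 30-36 h at 37C, with 4.5 mM final sodium butyrate as control, followed by a ONE-Glo read.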
# Rab9 promoter act – qHTS Assay for Rab9 Promoter Activators; Huh7 Rab9 promoter-luciferase reporter, luminescence, 24 h; Potency, µM (top dose mostly 9.22 µM), hits mostly activators; 2.8% of 320,000 active; also: nearly all actives have a fitted effect of over 60% in size
#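 Huh7 reporter line, Rab9 promoter upstream of luciferase. Compound exposure 24 h at 37 °C in reduced-serum medium with 10% FBS. Read-out: luminescence.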
# Hits are given with their value; i = inactive; ? = inconclusive; nt = no result shown; [ ] = another dose, or the depositor's remark. Calls follow the shape of the dose curve; as a rule, active = well fitted curve in the direction sought with a large enough effect; inconclusive = small, poorly fitted or top-dose-only effect, or another doubt; inactive = no such curve, though single readings can be large; an effect the other way counts as inactive or inconclusive.
SMILES,ELG1 genotox,NPC1 prom act,FLuc counter,SMN2 splice up,Rab9 promoter act
C/C(=N\NC(=O)c1cc(C(C)C)[nH]n1)c1ccncc1,i,?,?,nt,?
O=C1C(Cl)=C(NC(=O)c2ccccc2)C(=O)C(Cl)=C1NC(=O)c1ccccc1,i,i,?,nt,i
Oc1[nH]c2ccc(Br)cc2c1N=Nc1ccc(F)cc1,i,i,i,nt,i
O=C(NC(=S)/C(=C1\CCCCCN1)[N+](=O)[O-])c1ccccc1,0.23µM,nt,nt,nt,nt
Clc1cnc(Nc2cccnc2)c(Cl)c1,i,i,i,nt,i
O=C(Nc1nc2ccc(F)cc2s1)c1ccccn1,?,?,0.54µM,i,0.089µM
Cc1ccc(Cc2cnc(NC(=O)C3CCCO3)s2)cc1 (stereo unspecified),?,1.1µM,3µM,14µM,1.3µM
COc1ccc(N2CCN(c3oc(/C=C/c4ccc(F)cc4)nc3C#N)CC2)cc1,nt,nt,i,i,nt
CCC(=O)Nc1ccc(C(=O)Nc2ccc(Br)cc2F)cc1,i,i,i,nt,i
CCOC(=O)N1CCN(C(=O)/C(=C/c2ccc(N(C)C)cc2)NC(=O)c2ccccc2)CC1,i,i,i,nt,i
COc1ccc(NC(=O)c2cc3ccccc3[nH]2)cc1,?,3.2µM,?,nt,2µM
NC1=NC(=O)/C(=C/c2ccc(Br)cc2)S1,i,i,i,nt,i
O=C(NCc1ccccc1Cl)c1ccccc1NC(=O)c1nsc2ccccc12,nt,nt,16.9µM,nt,nt
CCC1C(=O)n2nc(-c3ccccc3)cc2N=C1C (stereo unspecified),?,?,13µM,13µM,2.8µM
Cc1ccccc1-c1nnc(SCC(=O)Nc2ccc3c(c2)OCCO3)n1N,i,i,i,i,i
C=CCN(c1ccc(C(=O)NCCCn2ccnc2)cc1)S(C)(=O)=O,i,i,i,nt,i
COc1ccc(Cl)cc1NC(=O)c1cnc2sccn2c1=O,?,i,i,i,i
COc1ccc(C(=O)Nn2c(SCc3ccc([N+](=O)[O-])cc3)nc3ccccc3c2=O)cc1,?,2.5µM,12µM,i,4µM
COc1ccc(C(=O)CCNc2cccc(Cl)c2)cc1,?,?,?,?,3.5µM
O=C(Nc1ccc(-c2nc3cccnc3s2)cc1)c1ccc(Cl)nc1,i,0.89µM,?,nt,0.71µM
O=c1[nH]n(-c2ncnc3c2cnn3-c2ccccc2)c(=O)c2ccccc12,i,i,13µM,i,i
CCOC(=O)C1CCCN(C(=O)Cn2ncn3c(cc4sc(CC)cc43)c2=O)C1 (stereo unspecified),nt,nt,i,i,nt
CC(C)c1ccc(OCc2ccc(C(=O)N(C)C)o2)cc1,10µM,2.8µM,24µM,nt,1.6µM
O=C(CCc1nc2ccccc2s1)OCC(=O)c1ccc[nH]1,i,i,?,i,i
CCOC(=O)Cc1csc(NC(=O)/C=C/c2ccc(OC)cc2)n1,i,i,1.3µM,i,i
SMILES,ELG1 genotox,NPC1 prom act,FLuc counter,SMN2 splice up,Rab9 promoter act
COc1ccc(Cc2nnc(N/N=C/c3ccc(O)cc3)[nH]c2=O)cc1OC,i,i,i,i,i
Cc1ccc(N2CC(C)Cn3c2nc2c3c(=O)n(CC(=O)O)c(=O)n2C)cc1 (stereo unspecified),nt,nt,i,i,nt
Cc1csc(SCCN2C(=O)c3ccccc3C2=O)n1,?,?,13µM,i,?
C=CCn1c(-c2ccc(N)cc2)nc2ccccc21,18µM,i,11µM,?,?
Cc1cccc(-c2cc(C(=O)Nc3cccnc3)c3ccccc3n2)c1,i,i,15.1µM,nt,i
C=CCn1c(COc2cc(C)ccc2C(C)C)nnc1SCC(=O)c1c(N)n(C)c(=O)n(C)c1=O,i,i,4.8µM,i,i
Fc1ccc(-c2nnc(-c3ccc(Cl)cc3Cl)o2)cc1,1.6µM,0.22µM,0.48µM,1µM,0.32µM
Cc1nonc1OCCNCc1c(C(=O)N2CCCCCCC2)nc2ccc(Cl)cn12,i,i,i,nt,i
O=C(c1cnn(-c2cccc(F)c2)c1)c1ccccc1O,?,?,3.79µM,nt,i[1.84 µM]
COC(=O)Cn1c(=NC(=O)c2ccc(Cl)s2)sc2cc(C)ccc21,?,?,0.13µM,4µM,?
CSc1ccc(/C=C/C(=O)c2c(O)cc(C)oc2=O)cc1,i,i,4.3µM,nt,?
COc1ccc(-c2c3c(=O)n(C)c(=O)n(C)c3c3n2-c2ccccc2NC3c2ccccc2OC)cc1 (stereo unspecified),nt,nt,i,nt,nt
COc1cc(OC)cc(C(=O)Nc2nnc(NC(=S)Nc3ccccc3)s2)c1,i,i,i,i,i
Cc1ccccc1OCC(=O)NCC(c1ccc(Cl)cc1)N1CCOCC1 (stereo unspecified),nt,nt,i,nt,nt
Cc1ccc(OCCCCn2nnc3sc4c(c3c2=O)CCCC4)cc1,nt,nt,i,i,nt
COc1ccc(-c2nc(CCl)cs2)cc1,?,i,9.53µM,i,?
CCOC(=O)c1ccc2c(c1)N(Cc1ccc(F)cc1Cl)C(=O)c1ccccc1S2,nt,nt,i,nt,nt
CCOc1ccc(NC(=O)CSc2nnc(NC(=O)Nc3ccccc3)s2)cc1,nt,nt,i,nt,nt
O=C(NCCc1ccccc1)c1n[nH]c2ccccc12,?,2.5µM,11µM,11µM,3.5µM
Cc1ccc2nc(NC(=O)c3ccc4ncsc4c3)sc2c1,2.9µM,1.6µM,0.95µM,7.1µM,1.3µM
Cc1cc(C)cc(OCC(=O)Nc2nc3c(s2)CC(C(C)(C)C)CC3)c1 (stereo unspecified),nt,nt,12µM,nt,nt
CC(C)ON([C@@H](C(=O)NO)C(C)C)S(=O)(=O)c1ccc(-c2ccccc2)cc1,nt,i,nt,nt,i
COc1ccc(C2=CC(c3ccccc3Cl)n3nc(-c4ccc(C)cc4)nc3N2)cc1 (stereo unspecified),nt,nt,i,i,nt
O=C(CSc1nnc(-c2ccc(F)cc2)o1)N1CCCCC1,20.6µM,?,?,nt,?
CCN(CC)c1ccc(/C=N/NC(=O)OC)c(O)c1,i,i,11µM,i,i
SMILES,ELG1 genotox,NPC1 prom act,FLuc counter,SMN2 splice up,Rab9 promoter act
CCOc1ccc(-c2cc(C(=O)O)c3ccccc3n2)c(OCC)c1,i,i,17µM,i,i
COc1ccc(S(=O)(=O)N2CCCCCC2)cc1C(=O)N(C)Cc1ccc(OC)c(OC)c1OC,i,i,i,nt,i
Nc1nnc(SCc2ccc(F)cc2Cl)s1,i,i,i,i,i
O=C(COC(=O)c1cncc(Br)c1)NC1CCCCCC1,i,i,i,i,i
CS(=O)(=O)c1cnc2c(S(=O)(=O)c3ccccc3)cnn2c1N,i,i,i,i,i
O=C(CSc1ncccn1)NCc1ccccc1Cl,18.4µM,3.98µM,26.9µM,12.6µM,1.41µM
